Screening data (PubChem)
Mac1 fbg inh = CD11b/CD18-fibrinogen binding inhibition; hit rate 0.54% among 93,000; P05107+P11215; inhibition, % at 10 µM; K562 CD11b/CD18 adhesion to fibrinogen, ATPlite luminescence; Mn2+ added to activate the integrin;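 active = primary inhibition of 50% or more at 10 µM, then 40% or more on retest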
CYP2C9 activ = increases human cytochrome P450 2C9 activity. P11712. recombinant CYP2C9, luciferin-H conversion, luminescence; hits give high values; factor 1 = untreated enzyme, 0 = blocked. activation factor at 5 µM. hit rate 1.4% among 96,000. AID 1024;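 active = activation factor of 2 or more for CYP2C9 at a 5 µM dose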
Target sequence (P11712 whole entry, looked up): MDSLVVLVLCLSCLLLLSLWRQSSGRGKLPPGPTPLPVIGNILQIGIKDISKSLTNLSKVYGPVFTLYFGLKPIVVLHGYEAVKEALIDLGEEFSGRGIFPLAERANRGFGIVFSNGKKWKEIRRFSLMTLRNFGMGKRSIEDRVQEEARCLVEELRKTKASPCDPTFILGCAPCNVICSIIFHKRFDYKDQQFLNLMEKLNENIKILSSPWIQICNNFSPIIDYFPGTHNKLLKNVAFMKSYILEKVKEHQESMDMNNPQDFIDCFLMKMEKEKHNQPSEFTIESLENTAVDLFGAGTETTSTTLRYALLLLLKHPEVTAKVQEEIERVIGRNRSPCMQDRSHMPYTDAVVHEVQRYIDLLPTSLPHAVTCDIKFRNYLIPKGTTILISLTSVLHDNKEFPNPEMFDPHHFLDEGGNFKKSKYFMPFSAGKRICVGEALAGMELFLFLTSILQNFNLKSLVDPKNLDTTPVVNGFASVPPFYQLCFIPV
CYP2C19 inh = inhibitors of human CYP2C19; P33261; CYP2C19 Supersomes, luciferin-H EGE luminescence, 30 min; inhibition, % at 5 µM; hit rate 21% among 96,000; AID 778;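 active = CYP2C19 inhibition above a set limit at 5 µM in the primary screen, cut at about 50% in these data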
CD11b adhes enh = CD11b/CD18-fibrinogen binding enhancement. K562 CD11b/CD18 adhesion to fibrinogen, ATPlite luminescence. activation, % at 10 µM. hit rate 0.07% among 93,000;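 active = 10 µM primary screen giving 50% or more activity, confirmed by 40% or more on retest at that dose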
CYP2C19 act = increases human CYP2C19 enzyme activity; recombinant CYP2C19, luciferin-H EGE luminescence; hits give high values; 0 = fully inhibited enzyme, 1 = untreated enzyme; activation factor at 5 µM; 96,000 tested, under 10 active; AID 1025;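 active = activation factor of at least 2 at 5 µM in the primary screen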
CYP2C9 inh = blocks human cytochrome P450 2C9. P11712. CYP2C9 Supersomes, luciferin-H conversion, luminescence. inhibition, % at 5 µM. hit rate 20% among 96,000;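 active = blocking of liver enzyme CYP2C9 beyond about 50% at 5 µM, limit read from the data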
Of the large screens only hits and unclear results are named; the others gave an inactive call. This is a sample that favours compounds with a hit; in the whole collection about 28% have one here.

COC(=O)c1cc2ccsc2n1Cc1nc(-c2ccc(Cl)cc2)oc1C	CYP2C19 inh 55, CYP2C9 inh 89
Cc1ccc(-c2nn(CCC(=O)NCC3CCCO3)c(=O)c3ccccc23)cc1 (configuration not stated)	CYP2C9 inh 54
O=C1C=C(NCc2ccc(Cl)cc2)CC(c2ccco2)C1 (configuration not stated)	CYP2C19 inh 93.1, CYP2C9 inh 60.2
CCOc1ccccc1NC(=O)N1CCC(NC(=O)c2cccc(C)c2)CC1	CYP2C9 activ 2.6
COC(=O)CC/C(O)=C1/C(=N)CC(C)(C)CC1=O	none
CC(C)C(CO)NC(=O)CC(=O)NC(CO)C(C)C (configuration not stated)	none
O/C(=C\Sc1nnc(Cc2ccccc2)o1)c1ccc(Br)cc1	CYP2C19 inh 79, CYP2C9 inh 93
O=C(NCc1ccncc1)c1cnccn1	none
Cc1ccc(S(=O)(=O)N2CCN(C(=O)CN3CCCCC3)C2)cc1	none
CCn1ncc(Cl)c1C(=O)Nc1ccncc1	CYP2C19 inh 96.2, CYP2C9 inh 93.3
N#CCSc1nnc(Cc2cccc3ccccc23)n1C1CCCCC1	CYP2C19 inh 57.1
COC(=O)CN1C(=O)C2(C(C#N)=C(N)Oc3cc(C)oc(=O)c32)c2ccccc21 (configuration not stated)	none
CCN1CCN(C(=O)Cn2ncc3c2-c2ccccc2OC3)CC1	none
COc1ccc2c3c(cccc13)OCC2=O	CYP2C19 inh 51.3
CCOC(=O)N1CCC(NC(=O)CCC(=O)N2CC(C)Oc3ccc(Cl)cc32)CC1 (configuration not stated)	none (no result: Mac1 fbg inh, CD11b adhes enh)
COc1ccc(Oc2nccc(OC)c2C#N)cc1	none
COC(=O)c1cn(C(C)C(=O)NCc2ccco2)c2ccccc12 (configuration not stated)	CYP2C19 inh 59.3
O=C(C(Cc1ccccc1)n1cccc1)N1CCN(c2cccc(Cl)c2)CC1 (configuration not stated)	CYP2C19 inh 82, CYP2C9 inh 70
CC(Sc1ccc(Cl)cc1)C(=O)NCc1ccc2c(c1)OCO2 (configuration not stated)	CYP2C19 inh 76, CYP2C9 inh 100
Cc1ccc(S(=O)(=O)c2nc(-c3ccco3)oc2SCC(=O)NCC2CCCO2)cc1 (configuration not stated)	none
c1ccc(Cn2c(SCc3nc4ccccc4s3)nnc2-c2ccco2)cc1	CYP2C19 inh 88, CYP2C9 inh 83
CCOC(=O)C(Cc1ccccc1)NS(=O)(=O)c1ccc(NC(C)=O)cc1 (configuration not stated)	CYP2C19 inh 66.7 (no result: Mac1 fbg inh, CD11b adhes enh)
Cc1ccc(S(=O)(=O)/N=C(\CN2CCCCC2)N2CCOCC2)cc1	CYP2C19 inh 64, CYP2C9 inh 53
CCNc1nc(NCC)n2c(SCc3nc4ccccc4c(=O)[nH]3)nnc2n1	none
N#Cc1ccc(CSc2nnc(-c3cccs3)n2-c2ccccc2)cc1	CYP2C19 inh 92.6, CYP2C9 inh 92.0
CCOC(=O)c1c(C)[nH]c(C(=O)CSc2nnnn2-c2ccc(C)cc2)c1C	CYP2C19 inh 54
CCOc1cccc(C(=O)N2CCCCC2c2cccnc2)c1 (configuration not stated)	CYP2C9 activ 2.1
CCCc1nc(N)c(C#N)c(-c2ccco2)c1CC	CYP2C19 inh 59, CYP2C9 inh 50
COc1ccc(Nc2oc(COc3ccc(Cl)cc3)nc2C#N)cc1	none
CC(C)C(=O)NCCc1nc2ccccc2n1CCOc1ccccc1	none (no result: CYP2C9 activ, CYP2C19 inh, CYP2C19 act, CYP2C9 inh)
O=S(=O)(c1ccccc1)N1C2CCC1CC(O)(c1cccnc1)C2 (configuration not stated)	none
Nc1c(-c2ccc(Cl)cc2)cnc2ncnn12	none
CN1CCN(Cc2c(C#N)c3ccccc3n2C)CC1	none
COc1ccc(F)cc1S(=O)(=O)N1CCCC(C)C1 (configuration not stated)	CYP2C19 inh 66.7
Cc1ccc(C2(C)NC(=O)N(CCOc3ccccc3)C2=O)cc1 (configuration not stated)	CYP2C19 inh 77
COc1nonc1NC(=O)CSc1nc2ccccc2[nH]1	none
O=C(NC(NCCCN1CCOCC1)(C(F)(F)F)C(F)(F)F)C1CCCCC1	none
O=C(c1ccc(NC2=NC3CS(=O)(=O)CC3S2)cc1)N1CCc2ccccc2C1 (configuration not stated)	none
CCCS(=O)(=O)c1c(S(=O)(=O)CCC)c2c(N)cccn2c1C(=O)c1ccccc1	CYP2C9 inh 75
COc1ccc(NC(=O)N2CCCc3ccccc32)cc1	CYP2C19 inh 68.7
CC(C)C(=O)N1CCN(c2ccccc2N)CC1	none
Clc1ccc(OCCN2CCN(c3ncnc4sccc34)CC2)cc1	Mac1 fbg inh 99, CYP2C19 inh 84, CYP2C9 inh 56
